Compound activity (PubChem)
TWEAK-Fn14 inh – blocks TWEAK-Fn14 interaction in a reporter cell assay | TWEAK-stimulated Fn14 reporter cells, luciferase luminescence, 8 h | inhibition, % at 10 µM | 360,000 compounds, 2% hits | AID 1159606; in the data active = inhibition above about 50%
KKLEB cytotox – reduces viability of KKLEB cystic fibrosis airway cells | KKLEB CF airway cells viability, ATPlite luminescence, overnight; stronger effect = lower value; cells stimulated with P. aeruginosa culture filtrate | activity change (cytotoxicity), % at 5 µM | 360,000 compounds, 0.36% hits;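 active = corrected activity change at or below -50% at 5 µM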
CF NFkB inh – inhibitors of cystic fibrosis induced NF-kB; inhibition, % at 5 µM; KKLEB NF-kB-GFP reporter, PAF-induced, GFP fluorescence overnight; 360,000 compounds, 0.86% hits; AID 588850;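 active = at least 50% inhibition at 5 µM, scaled per plate between neutral and stimulator controls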;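 also: PAF is a Pseudomonas aeruginosa culture filtrate used as stimulus; plate controls were PAF-stimulated DMSO wells for no effect and unstimulated DMSO wells for full effect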
TROY NFkB inh – TROY signaling inhibition. 360,000 compounds, 0.98% hits. Q293 LMP1-TROYcd NF-kB luciferase reporter, 4 h. inhibition, % at 10 µM;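 active = compounds whose plate-normalised and pattern-corrected inhibition of the luciferase reporter signal at the single screening dose is 50% or more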
HIF-2a inh – inhibitors of HIF-2a | AID 624352 | 360,000 compounds, 0.72% hits | 786-0 RCC cells HIF-2a reporter, luciferase luminescence, overnight | inhibition, % at 18.8 µM;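 active = inhibition of the luminescence signal of 40% or more relative to plate controls, in a single-dose primary screen at 18.75 µM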
Peg3 prom inh – Peg3 promoter activity inhibition; AID 588405; 360,000 compounds, 1.7% hits; inhibition, % at 20 µM; HeLa PEG-Prom luciferase reporter, luminescence, overnight;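 active = inhibition of at least 50% at 20 µM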
* = called active by the depositor; . = no result shown. Only some compounds are listed: those with a hit (about 4% of all), similar ones and a draw of the others.

SMILES | TWEAK-Fn14 inh | KKLEB cytotox | CF NFkB inh | TROY NFkB inh | HIF-2a inh | Peg3 prom inh
CC1(C)CC2CC(C)(CN2C(=O)c2ccccc2)C1 (centres undefined) | -3 | -5 | 4 | 8 | 14 | 9
COc1ccc(CCNC(=O)c2ccc3c(c2)N(Cc2ccccc2)CCS3)cc1OC | 49 | -3 | 16 | 41 | 3 | 55*
N#CC(=C1C=C(Br)C(=NO)C=C1Cl)c1ccc(Cl)cc1 | 27 | 3 | 20 | 31 | 14 | 40
N#C/C(=C/c1cn(CC(=O)O)c2ccccc12)c1ccc(F)cc1 | -4 | 10 | -6 | 2 | 19 | 5
O=C(NCC(c1ccco1)N1CCOCC1)c1ccc(C(F)(F)F)cc1 (centres undefined) | -6 | 1 | 13 | 4 | 5 | -23
C=CCNC(=O)c1c(CSc2ccc(Cl)cc2)noc1C(=O)NCc1ccccc1 | -9 | -11 | -2 | -15 | 18 | 15
O=[N+]([O-])c1ccc(N/N=C/c2cccc(O)c2)cc1 | -69 | 2 | -41 | 51* | -94 | -357
COc1ccc(-c2nc(-c3ccccn3)ncc2S(C)(=O)=O)cc1 | -6 | -1 | -3 | 8 | 7 | 0
C=CC[n+]1c(-c2ccc(C)cc2)csc1Nc1ccc(NC(C)=O)cc1 | 51* | 2 | -13 | 41 | 90* | 20
Cc1cccn2c(=O)c3cc(C(=O)NC4CCCC4)c(=N)n(Cc4ccc(F)cc4)c3nc12 | -15 | 9 | 20 | 1 | -3 | 58*
CCc1ccc(NC(=O)Nc2ccsc2C(=O)OC)cc1 | 53* | 0 | -8 | 63* | -110 | -168
O=C(CSc1n[nH]c(=O)n1C1CC1)Nc1ccccc1 | -55 | 20 | -3 | -8 | 3 | 5
Cn1nc(-c2ccc(N3CCOCC3)c(NS(=O)(=O)c3ccc(Cl)cc3)c2)c2ccccc2c1=O | 61* | -4 | -28 | . | 14 | 24
CN1C2CCC1CC(NC(=O)CSc1ccc(C(C)(C)C)cc1)C2 (centres undefined) | 1 | -6 | -2 | -2 | 1 | 13
COc1cc(NC(=O)COc2cc(O)c3c(c2)OC(C)(C)CC3=O)cc(OC)c1OC | 78* | -4 | 3 | 48 | -74 | 16
Cc1ccc2c(COC(=O)C3=COCCO3)cc(=O)oc2c1 | 81* | -14 | 4 | 30 | -63 | 22
CCOc1ccc(NC(=O)C2CC(=O)N(c3cc(C)cc(C)c3)C2)cc1 (centres undefined) | 4 | -5 | -6 | -8 | 5 | 15
CN(c1ccccc1)S(=O)(=O)c1ccc(C(=O)Nc2cccc(S(=O)(=O)N3CCOCC3)c2)cc1 | 45 | -6 | 5 | 29 | 4 | 21
CN(C)c1ccc(Nc2nc(N)c([N+](=O)[O-])c(N3CCOCC3)n2)cc1 | 26 | -10 | 16 | 70* | -23 | 52*
Cc1ccc(NC(=O)/C=C/c2cccc(C(F)(F)F)c2)cc1 | 18 | -8 | 2 | -3 | -45 | -44
COc1ccc(Cl)cc1S(=O)(=O)N1CCN=C1C | -9 | -1 | 28 | 0 | 16 | 5
CC(C)C[C@H]1CNC(=S)N1C[C@H]1CCCN1C[C@H](Cc1ccc(O)cc1)N1C[C@H](Cc2ccc(O)cc2)N(CC2CCCCCC2)C1=S | 60* | -59* | 71* | 16 | -19 | 101*
O=C(N/N=C/c1ccccc1O)C1CC(=O)N(c2ccc(F)cc2)C1 (centres undefined) | 17 | -1 | 0 | 9 | 5 | 52*
O=C(Nc1sc2c(c1C(=O)O)CCCCC2)c1cccs1 | 53* | 3 | -6 | 36 | -219 | -195
CC(C)Cc1ccc(C(=O)NCCOc2ccccc2)o1 | 51* | 2 | 1 | 18 | -53 | -75
SMILES | TWEAK-Fn14 inh | KKLEB cytotox | CF NFkB inh | TROY NFkB inh | HIF-2a inh | Peg3 prom inh
COc1ccc(-c2[nH]ncc2-c2ccc(Cl)cc2)c(O)c1 | 14 | -10 | 21 | 14 | -9 | 42
CCOc1ccccc1NC(=O)c1cccc(NC(=O)c2ccco2)c1 | 88* | 3 | 2 | -15 | -18 | 14
COc1ccc(-c2cn3c(C)c(C(=O)N4CCCc5ccccc54)sc3n2)cc1 | 39 | 12 | -47 | 26 | -67 | -4
CCCCCCCCO | 8 | 0 | 8 | -6 | 0 | -15
CCN(CC)c1ccc2c(Cl)c(Br)c(=O)oc2c1 | 85* | -12 | 37 | 43 | 88* | 104*
COc1ccc2nc3n(c(=O)c2c1)-c1cc2ccccc2cc1C(=O)NC3Cc1ccccc1 (centres undefined) | 13 | -8 | 0 | 15 | 1 | 14
CCN(CC)CCNC(=O)c1nn(-c2ccc(Cl)cc2)c2c1CCc1cc(OC)ccc1-2 | -38 | -6 | 19 | -12 | -22 | 94*
COc1ccc(/C=C2\SC(=S)N(CCC(=O)NCCc3ccc(O)cc3)C2=O)cc1 | 2 | 3 | 7 | -21 | 58* | 102*
Cc1ccc(C(=O)O/N=C(\N)c2nonc2N)cc1 | 55* | 14 | -6 | 66* | -83 | -149
O=C(Nc1cccc(Cl)c1N1CCCCC1)c1ccc(N2CCOCC2)c([N+](=O)[O-])c1 | -13 | -68* | 65* | -5 | 11 | 19
O=C(N[C@@H](Cc1ccccc1)C(=O)OCc1ccccc1)c1nc[nH]c1C(=O)N1CCc2ccccc2C1 | -18 | 2 | -5 | -21 | 21 | 29
Cn1c(/C=N/Nc2nc3ccccc3[nH]2)nc2ccccc21 | -1 | -13 | -9 | -43 | -228 | -202
O=S(Cc1cc(Sc2ccccc2)nc(-c2ccccc2)n1)c1ccccc1 (centres undefined) | -9 | 0 | 10 | 1 | 7 | 32
COc1ccc(/C=N/OCC(=O)Nc2cc(C)on2)cc1OC | -3 | -8 | 6 | -14 | 14 | 13
CCN(CC)c1ccc(/C=N/NC(=O)Cc2ccc(OC)c(OC)c2)cc1 | -13 | 0 | 6 | 5 | 0 | 11
C=CCn1c(SCc2ccc(C(=O)Nc3nccs3)cc2)nnc1-c1ccc(C)c(Cl)c1 | 92* | -5 | 23 | 44 | -46 | 52*
CCC(=O)NCc1ccc(-c2nc3ncccc3o2)cc1 | 1 | 0 | -11 | -23 | -32 | -19
COc1ccc(CNC(=S)Nc2ccc(F)c(Cl)c2)cc1OC | 0 | -6 | -12 | 14 | 4 | 2
Cc1cc(C)c(NC(=O)c2cccc(NC(=O)c3ccco3)c2)c(C)c1 | -10 | 19 | -17 | -3 | 18 | 73*
CC(CN1CCN(CCOCCO)CC1)CN1c2ccccc2Sc2ccc(Cl)cc21 (centres undefined) | -26 | -6 | 23 | 16 | -35 | 101*
CCn1cc(C(C)(C)C)c(C#N)c1NC(C)=O | 0 | -4 | 1 | 13 | 22 | 16
